Assay results reported in PubChem BioAssay AID1626 (SRMLSC, 2009).
The whole screen tested about 220,000 compounds, of which about 2,000 (0.91%) were called active. Not shown: some 2% with an inconclusive outcome. The list is a sample of the results. Entries with a potency or affinity are not part of this list. Unmarked numbers belong to inactive results. No stated cut-off is given here; in the data, inconclusive means inhibition above about 80% without an active follow-up result; inactive means below that; test concentration not stated here.

test: M. tuberculosis H37Rv growth inhibitors, H37Rv strain (AID 1626); details: stronger effect = higher value, concentration not given here;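 further: bacteria incubated seven days before Alamar blue readout; 0% = bacteria only wells and 100% = bacteria with antibiotic wells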

Row | Structure (SMILES) | inhibition [%]
1 | COc1ccc(N(C(=O)CNC(=O)c2cccs2)C(C(=O)NCC2CCCO2)c2ccccc2)cc1OC (configuration not stated) | -7.89
2 | O=C(c1ccc(F)cc1)N1CCN(c2ccc([N+](=O)[O-])cc2-n2cccc2)CC1 | 20.4
3 | Cc1ccc(C(=O)N2CCN(c3ccc([N+](=O)[O-])cc3-n3cccc3)CC2)cc1 | 33.7
4 | COCC(C)NC(=S)NC(=O)c1cc(S(=O)(=O)N2CCOCC2)ccc1C (configuration not stated) | 4.56
5 | COc1cccc(NC(C(=O)Nc2cccc(C(C)=O)c2)c2ccccc2)c1 (configuration not stated) | 6.16
6 | Cc1cc(C)c2nc(Nc3nc(-c4ccccc4)cc(=O)[nH]3)nc(C)c2c1 | 2.35
7 | CCn1cc(C(=O)O)c(=O)c2cc(F)c(N3CCN(C(=S)NC(=O)c4ccc(F)cc4)CC3)cc21 | 15.9
8 | Cc1c(-n2cc(C(=O)O)c(=O)c3cc(F)c(N4CCCC(O)C4)c(F)c32)c(=O)n(-c2ccccc2)n1C (configuration not stated) | -0.64
9 | CCOC(=O)c1cn(C2CC2)c2c(F)c(F)c(F)cc2c1=O | -2.19
10 | Cc1cccc(-c2cc(=O)c(C(=O)O)cn2-c2ccc(F)cc2F)c1 | -8.14
11 | CC1CCc2cc(F)cc3c(=O)c(C(=O)O)cn1c23 (configuration not stated) | 14.4
12 | O=C(O)c1cn(C2CCCCC2)c2ccccc2c1=O | -2.4
13 | CC1CCCCC1NC(=O)COC(=O)CNC(=O)c1cccc(F)c1 (configuration not stated) | -0.59
14 | CP(=O)(O)CN1CCCCC1 | -1.04
15 | NS(=O)(=O)c1ccc(CCNC(=O)CSc2nc3ccccc3c(=O)n2CCN2CCOCC2)cc1 | -2.17
16 | O=C(O)c1ccccc1C(=O)NCCc1c(C(=O)O)[nH]c2ccc(F)cc12 | -5.11
17 | Cc1ccc(NC(=S)NCCc2ccc(F)cc2)c(C)c1 | 6.97
18 | O=C(N/N=C/c1ccccc1F)NC1CCCCC1 | 6.4
19 | CNC(=S)NNC(=O)c1noc(C)c1C(=O)N1CCN(C(c2ccccc2)c2ccccc2)CC1 | 4.63
20 | O=C(NNC(=O)c1ccc(F)cc1F)c1ccc2c(c1)OCO2 | -6.81
21 | COc1cccc(-c2nnc(NC(C)=O)o2)c1 | 7.53
22 | O=C(Nc1nnc(-c2ccc(Cl)cc2)o1)Nc1ccccc1Cl | -6.02
23 | O=C(Nc1nnc(-c2ccncc2)o1)c1ccccc1F | 1.42
24 | COc1ccccc1C(=O)Nc1nnc(-c2ccc(F)cc2)o1 | 9.06
25 | COc1cccc(-c2nnc(NC(=O)C(C)C)o2)c1 | 59.4
26 | COc1ccccc1C(=O)NNC(=O)c1ccc(Cl)cc1 | 0.09

Row | Structure (SMILES) | inhibition [%]
27 | Cc1ccc(-c2csc3nc(-c4ccncc4)[nH]c(=O)c23)cc1 | 3.27
28 | Cc1cccc(N2CCN(C(=O)Cn3cccc3)CC2)c1C | 3.88
29 | Cc1ccc(/C=N/N2CCN(Cc3ccccc3)CC2)s1 | -23
30 | COc1ccc(C2=NOC(C)(c3nnc(-c4ccc(F)cc4)o3)C2)cc1 (configuration not stated) | -6.66
31 | Cc1ccc(CC2C(=O)N(c3ncccn3)C(=O)C2C)cc1 (configuration not stated) | -0.53
32 | O=C(CSc1nnnn1-c1ccccc1)Nc1ncc(Cc2ccccc2Cl)s1 | 0.66
33 | Cc1cccc(CC2CC(=O)N(c3ncccn3)C2=O)c1 (configuration not stated) | -7.53
34 | Cc1ccc(CC2CC(=O)N(c3ncccn3)C2=O)cc1 (configuration not stated) | -1.69
35 | CNc1ncc(Cc2ccccc2)s1 | 14.7
36 | Cc1ccc(Cc2cnc(N3C(=N)SC(c4ccccc4)C3=O)s2)cc1 (configuration not stated) | 1.22
37 | Cc1cccc(Cc2cnc(NC(=O)c3ccc(C)o3)s2)c1 | 21.9
38 | N#CCC(=O)Nc1ncc(Cc2ccccc2Cl)s1 | 5.63
39 | CCCn1c(=S)[nH]c2cc(C(=O)N3CCc4ccccc4C3)ccc2c1=O | -2.54
40 | CC(C)(C)OC(=O)N1CC(O)CC1C(=O)OCC(=O)c1ccccc1 (configuration not stated) | -11.3
41 | CC(O)CNC(=O)Cc1cc(=O)[nH]c(=O)[nH]1 (configuration not stated) | -2.41
42 | Cc1ccc2cc(CCNC(=O)C(C)(C)C)c(=O)[nH]c2c1 | 4.44
43 | Cc1nn(C)cc1CN1CCC(CO)(CCOc2ccccc2)CC1 | -0.32
44 | Cc1ccc(CNC(=O)C2CNc3cc(C)ccc3O2)cc1 (configuration not stated) | 11.1
45 | CC(C)CN(CCCNC(=O)CN1C(=O)COc2ccc(S(=O)(=O)N3CCCC3)cc21)CC(C)C | -2.35
46 | CNC(=O)/C(C#N)=C\c1ccc(CNS(=O)(=O)c2ccccc2)o1 | -2.69
47 | COc1ccc(N2CCc3c(C)nc(SC)nc32)cc1 | 11
48 | CSc1nc(C)c2c(n1)N(c1ccc(F)cc1)CC2 | 5.51
49 | CC(C)(C)OC(=O)NCCc1nnc(SCc2cccc(Cl)c2)o1 | 13.5
50 | Cc1nc2nc[nH]n2c(=O)c1C/C=C/c1ccccc1 | -3.13
51 | Cc1nc2nc(N)nn2c(C)c1C/C=C/c1ccccc1 | -9.36
52 | Cc1ccnc(NC(=O)CCC(=O)N(CC(=O)NCc2ccccc2)Cc2cccs2)c1 | 6.51

Row | Structure (SMILES) | inhibition [%]
53 | Cc1cc2nccc(-c3ccncc3)n2n1 | 2.36
54 | N#CCC1c2ccccc2CCN1C(=O)Nc1ccc(Cl)cc1 (configuration not stated) | -4.15
55 | N#CCC1c2ccccc2CCN1C(=O)Nc1cccc(C(F)(F)F)c1 (configuration not stated) | -1.17
56 | C=CCN=C1SCC(=O)N1S(=O)(=O)c1ccccc1 | 6.81
57 | Cc1ccn2c(CNC(C)CCn3cccn3)c(C(=O)N3CCCCCC3)nc2c1 (configuration not stated) | -0.19
58 | COc1ccccc1N1CCN(c2ncnc3c2oc2ccccc23)CC1 | -5.65
59 | Cc1nc(N2CCOCC2)c2oc3ccccc3c2n1 | -2.79
60 | Cc1nc(N2CCC(C)CC2)c2oc3ccccc3c2n1 | 10
61 | Cc1nc(N2CCN(Cc3nc4ccccc4[nH]3)CC2)c2oc3ccccc3c2n1 | -2.88
62 | CN(CC(=O)Nc1ccccn1)S(=O)(=O)c1ccc(Cl)cc1 | -2.26
63 | CN(C)/C=C1\N=C(c2ccccc2)OC1=O | 8.41
64 | CC(=O)Oc1ccc2c(=O)c(Oc3ccccc3)c(C)oc2c1OC(C)=O | -17.4
65 | COc1ccc(-c2[nH]ncc2CNC(C)Cc2cccc(C)n2)cc1F (configuration not stated) | 0.91
66 | COc1ccc(CNC(=O)[C@@H]2CC=C[C@@H]3CCN(Cc4ccc(Cl)c(Cl)c4)C(=O)[C@@H]32)cc1 | 6.56
67 | Cc1ccc(CCN2CC(C(=O)NCCCN(C)Cc3ccccc3)CC2=O)cc1 (configuration not stated) | 2.65
68 | CCOc1ccc(CCN2C(=O)C(=O)N([C@H](CCCN(C)Cc3ccccc3)CNCc3ccccc3)C[C@@H]2C(C)C)cc1 | -12.7
69 | O=C1NC[C@H](c2ccccc2)N(CCc2cccc(F)c2)C1=O | -4.05
70 | Cc1cc(C)nc(NS(=O)(=O)c2ccc(NC(=O)c3ccco3)cc2)n1 | 3.55
71 | O=C(Nc1ccc(Cl)cc1)OCc1cn(-c2ccc(Cl)cc2)nn1 | -0.6
72 | O=C(CCN1CCCCC1)N/N=C/c1c[nH]c2ccccc12 | -4.97
73 | Cc1ccc(C)c(N(C(=O)CS(=O)CC(=O)Nc2ccc3c(c2)OCO3)C(C)C(=O)NC2CCCC2)c1 (configuration not stated) | -13.4
74 | CC1(C)CC(=O)C(C=Nc2ccc(O)cc2)=C(O)C1 | 1.61
75 | CC1(C)CC(=O)C(C=Nc2ccc(N)cc2)=C(O)C1 | 0.045
76 | O=C(O)c1c2c(nc3ccc(Cl)cc13)CCC2 | -3.42
77 | COCCNC(=O)CSc1c2c(nc3ccc(Cl)cc13)CCCC2 | 0.54
78 | Oc1ccc(-n2cnnn2)cc1 | -8.59

Row | Structure (SMILES) | inhibition [%]
79 | Cc1cc(NCCN2CCOCC2)n2ncc(-c3ccccc3)c2n1 | 8.29
80 | CC(=O)Nc1ccc(Nc2cc(C)nc3c(-c4ccccc4)cnn23)cc1 | 72.8
81 | Cc1cc(N)n2ncc(-c3ccccc3)c2n1 | 8.61
82 | Cc1nccn1-c1cc(C(C)(C)C)nc2c(-c3ccccc3)cnn12 | 2.7
83 | CCc1nccn1-c1cc(C(C)(C)C)nc2c(-c3ccc(Cl)cc3)cnn12 | 3.22
84 | Cc1cc(-c2ccccc2)n2ncc(-c3ccccc3)c2n1 | 7.91
85 | O=C(COc1ccccc1)N1c2ccccc2Sc2ccccc21 | -4.38
86 | O=C(O)c1ccccc1SCC(=O)N1CCOCC1 | 7.09
87 | CCOc1cccc2sc(Cl)nc12 | -8.06
88 | C=CCN=C(SCC(=O)c1ccc(Cl)cc1)c1c(O)n(C)c(=O)n(C)c1=O | 1.31
89 | CN=C(SCc1ccccc1)c1c(O)n(C)c(=O)n(C)c1=O | -0.87
90 | CSC(=Nc1ccccc1)c1c(O)n(C)c(=O)n(C)c1=O | -1.82
91 | CN=C(SCc1cc2c(cc1Cl)OCO2)c1c(O)n(C)c(=O)n(C)c1=O | -0.46
92 | CCNC(=O)CC1S/C(=N/N=C(\C)c2ccccc2)NC1=O (configuration not stated) | 2.78
93 | O=C(CNC(=O)c1cccs1)c1ccc(F)cc1 | 4.53
94 | CCN(CC)S(=O)(=O)c1ccc(C(=O)OCC(=O)Nc2sc3c(c2C#N)CCCCC3)cc1 | 6.83
95 | COc1ccc(-c2ccc(OC)cc2)cc1 | -6.18
96 | COc1ccc(-c2cc(-c3ccccc3)[n+](C)c(-c3ccccc3)c2)cc1 | 2.49
97 | CC(=O)Nc1cccc(C(=O)/C=C/c2ccc(F)cc2)c1 | 16.5
98 | CC(=O)Nc1cccc(C(=O)/C=C/c2ccc(N(C)C)cc2)c1 | 8.2
99 | CC(=O)Nc1cccc(C(=O)/C=C/c2ccc[nH]2)c1 | -13.8
100 | CC(=O)Nc1cccc(C(=O)/C=C/c2ccc(/C=C/C(=O)c3cccc(NC(C)=O)c3)cc2)c1 | 2.15
101 | CCC(=O)Nc1cccc(C(=O)/C=C/c2cccs2)c1 | 31.2
102 | CCC(=O)Nc1cccc(C(=O)c2ccccc2)c1 | 25.8
